# Laboratory results: the supplement of paper PMC4466140
# B1: unnamed (peptide)
# chain: MTKTPETSPPKRPMG
# B2: unnamed (peptide)
# chain: DLPLPDLPPEPPTEL
# B3: unnamed (peptide)
# chain: QTREPNEPPPPSPAM
# How the values were obtained:
# Assay in all cases: SPOT peptide array binding signal intensity (averaged, normalized) (arbitrary units (background-subtracted, floor 0; scale differs between SH3 domains)); higher = stronger binding of the SH3 domain to the peptide
# [1] = target: SpBzz1-D2
# Method in brief: (§1)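 GST-fused SH3 domains from four yeast species were expressed in E. coli BL21(DE3), purified on glutathione Sepharose and incubated at 10 μg/ml overnight at 4°C in TBS-based blocking buffer on cellulose membranes carrying synthetic 15-mer peptides, with cysteines replaced by serines. Bound protein was detected with anti-GST antibody, an HRP anti-mouse secondary and luminol, then imaged and quantified with Genespotter. Binding signal is the normalized, background-subtracted spot intensity averaged over replicates, in arbitrary units that differ between domains.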
# [2] = target: SpCyk3
# Method in brief: as §1
# [3] = target: SpHof1
# Method in brief: as §1
# [4] = target: SpHof1-2
# Method in brief: as §1
# [5] = target: SpHof1-3
# Method in brief: as §1
# [6] = target: SpHse1
# Method in brief: as §1
# [7] = target: SpLsb1
# Method in brief: as §1
# [8] = target: SpLsb4
# Method in brief: as §1
# [9] = target: SpMyo1
# Method in brief: as §1
# [10] = target: SpNbp2
# Method in brief: as §1
# [11] = target: SpPex13
# Method in brief: as §1
# [12] = target: SpRvs167
# Method in brief: as §1
# [13] = target: SpSla1-D1-D2
# Method in brief: as §1
# [14] = target: SpSla1-D3
# Method in brief: as §1
# [15] = target: AgAbp1
# Method in brief: as §1
# [16] = target: AgBbc1
# Method in brief: as §1
# [17] = target: AgBem1-D1
# Method in brief: as §1
# [18] = target: AgBzz1-D1
# Method in brief: as §1
# [19] = target: AgBzz1-D2
# Method in brief: as §1
# [20] = target: AgCyk3
# Method in brief: as §1
# [21] = target: AgFus1
# Method in brief: as §1
# [22] = target: AgHof1
# Method in brief: as §1
# [23] = target: AgHse1
# Method in brief: as §1
# [24] = target: AgLsb1
# Method in brief: as §1
# [25] = target: AgLsb4
# Method in brief: as §1
# [26] = target: AgMyo5
# Method in brief: as §1
# [27] = target: AgNbp2
# Method in brief: as §1
# [28] = target: AgRvs167
# Method in brief: as §1
# [29] = target: AgSho1
# Method in brief: as §1
# [30] = target: AgSla1-D1-D2
# Method in brief: as §1
# [31] = target: AgSla1-D3
# Method in brief: as §1
# [32] = target: CaAbp1-D1
# Method in brief: as §1
# [33] = target: CaAbp1-D2
# Method in brief: as §1
# [34] = target: CaBbc1
# Method in brief: as §1
# [35] = target: CaBem1-D1
# Method in brief: as §1
# [36] = target: CaBzz1-D1
# Method in brief: as §1
# [37] = target: CaBzz1-D2
# Method in brief: as §1
# [38] = target: CaCyk3
# Method in brief: as §1
# [39] = target: CaFus1
# Method in brief: as §1
# [40] = target: CaHof1
# Method in brief: as §1
# [41] = target: CaHse1
# Method in brief: as §1
# [42] = target: CaLsb1
# Method in brief: as §1
# [43] = target: CaLsb4
# Method in brief: as §1
# [44] = target: CaMyo5
# Method in brief: as §1
# [45] = target: CaNbp2
# Method in brief: as §1
# [46] = target: CaRvs167
# Method in brief: as §1
# [47] = target: CaRvs167-3
# Method in brief: as §1
# [48] = target: CaSho1
# Method in brief: as §1
# [49] = target: CaSla1-D1-D2
# Method in brief: as §1
# [50] = target: CaSla1-D3
# Method in brief: as §1
# [51] = target: ScAbp1
# Method in brief: as §1
# [52] = target: ScBbc1
# Method in brief: as §1
# [53] = target: ScBem1-D1
# Method in brief: as §1
# [54] = target: ScBzz1-D1
# Method in brief: as §1
# [55] = target: ScBzz1-D2
# Method in brief: as §1
# [56] = target: ScCyk3
# Method in brief: as §1
# [57] = target: ScFus1
# Method in brief: as §1
# [58] = target: ScHof1
# Method in brief: as §1
# [59] = target: ScHse1
# Method in brief: as §1
# [60] = target: ScLsb1
# Method in brief: as §1
# [61] = target: ScLsb2
# Method in brief: as §1
# [62] = target: ScLsb3
# Method in brief: as §1
# [63] = target: ScLsb4
# Method in brief: as §1
# [64] = target: ScMyo3
# Method in brief: as §1
# [65] = target: ScMyo5
# Method in brief: as §1
# [66] = target: ScNbp2
# Method in brief: as §1
# [67] = target: ScPex13
# Method in brief: as §1
# [68] = target: ScRvs167
# Method in brief: as §1
# [69] = target: ScSho1
# Method in brief: as §1
# [70] = target: ScSla1-D1-D2
# Method in brief: as §1
# [71] = target: ScSla1-D3
# Method in brief: as §1
# [72] = target: SpAbp1-D1
# Method in brief: as §1
# [73] = target: SpBbc1
# Method in brief: as §1
# [74] = target: SpBzz1-D1
# Method in brief: as §1
binder,measurement,setting,value
B1,SPOT peptide array binding signal intensity,[1],1.25
same,SPOT peptide array binding signal intensity,[2],1
same,SPOT peptide array binding signal intensity,[3],18.5
same,SPOT peptide array binding signal intensity,[4],18.2
same,SPOT peptide array binding signal intensity,[5],≤ 0
same,SPOT peptide array binding signal intensity,[6],13
same,SPOT peptide array binding signal intensity,[7],2.5
same,SPOT peptide array binding signal intensity,[8],285
same,SPOT peptide array binding signal intensity,[9],446
same,SPOT peptide array binding signal intensity,[10],5.5
same,SPOT peptide array binding signal intensity,[11],≤ 0
same,SPOT peptide array binding signal intensity,[12],18.5
same,SPOT peptide array binding signal intensity,[13],4
same,SPOT peptide array binding signal intensity,[14],17
B2,SPOT peptide array binding signal intensity,[15],≤ 0
same,SPOT peptide array binding signal intensity,[16],≤ 0
same,SPOT peptide array binding signal intensity,[17],≤ 0
same,SPOT peptide array binding signal intensity,[18],≤ 0
same,SPOT peptide array binding signal intensity,[19],2
same,SPOT peptide array binding signal intensity,[20],0.5
same,SPOT peptide array binding signal intensity,[21],≤ 0
same,SPOT peptide array binding signal intensity,[22],54.5
same,SPOT peptide array binding signal intensity,[23],10.5
same,SPOT peptide array binding signal intensity,[24],≤ 0
same,SPOT peptide array binding signal intensity,[25],≤ 0
same,SPOT peptide array binding signal intensity,[26],207
same,SPOT peptide array binding signal intensity,[27],≤ 0
same,SPOT peptide array binding signal intensity,[28],≤ 0
same,SPOT peptide array binding signal intensity,[29],≤ 0
same,SPOT peptide array binding signal intensity,[30],2
same,SPOT peptide array binding signal intensity,[31],≤ 0
same,SPOT peptide array binding signal intensity,[32],≤ 0
same,SPOT peptide array binding signal intensity,[33],≤ 0
same,SPOT peptide array binding signal intensity,[34],≤ 0
same,SPOT peptide array binding signal intensity,[35],≤ 0
same,SPOT peptide array binding signal intensity,[36],≤ 0
same,SPOT peptide array binding signal intensity,[37],≤ 0
same,SPOT peptide array binding signal intensity,[38],≤ 0
same,SPOT peptide array binding signal intensity,[39],≤ 0
same,SPOT peptide array binding signal intensity,[40],2.5
same,SPOT peptide array binding signal intensity,[41],1
same,SPOT peptide array binding signal intensity,[42],0.5
same,SPOT peptide array binding signal intensity,[43],≤ 0
same,SPOT peptide array binding signal intensity,[44],0.75
B3,SPOT peptide array binding signal intensity,[15],≤ 0
same,SPOT peptide array binding signal intensity,[16],≤ 0
same,SPOT peptide array binding signal intensity,[17],≤ 0
same,SPOT peptide array binding signal intensity,[18],1.5
same,SPOT peptide array binding signal intensity,[19],4
same,SPOT peptide array binding signal intensity,[20],≤ 0
same,SPOT peptide array binding signal intensity,[21],≤ 0
same,SPOT peptide array binding signal intensity,[22],2.5
same,SPOT peptide array binding signal intensity,[23],≤ 0
same,SPOT peptide array binding signal intensity,[24],≤ 0
same,SPOT peptide array binding signal intensity,[25],≤ 0
same,SPOT peptide array binding signal intensity,[26],1420
same,SPOT peptide array binding signal intensity,[27],≤ 0
same,SPOT peptide array binding signal intensity,[28],0.667
same,SPOT peptide array binding signal intensity,[29],≤ 0
same,SPOT peptide array binding signal intensity,[30],≤ 0
same,SPOT peptide array binding signal intensity,[31],≤ 0
same,SPOT peptide array binding signal intensity,[32],≤ 0
same,SPOT peptide array binding signal intensity,[33],≤ 0
same,SPOT peptide array binding signal intensity,[34],≤ 0
same,SPOT peptide array binding signal intensity,[35],≤ 0
same,SPOT peptide array binding signal intensity,[36],8
same,SPOT peptide array binding signal intensity,[37],≤ 0
same,SPOT peptide array binding signal intensity,[38],≤ 0
same,SPOT peptide array binding signal intensity,[39],6.5
same,SPOT peptide array binding signal intensity,[40],0.25
same,SPOT peptide array binding signal intensity,[41],0.75
same,SPOT peptide array binding signal intensity,[42],0.25
same,SPOT peptide array binding signal intensity,[43],≤ 0
same,SPOT peptide array binding signal intensity,[44],108
same,SPOT peptide array binding signal intensity,[45],≤ 0
same,SPOT peptide array binding signal intensity,[46],1.67
same,SPOT peptide array binding signal intensity,[47],≤ 0
same,SPOT peptide array binding signal intensity,[48],≤ 0
same,SPOT peptide array binding signal intensity,[49],≤ 0
same,SPOT peptide array binding signal intensity,[50],0.5
same,SPOT peptide array binding signal intensity,[51],≤ 0
same,SPOT peptide array binding signal intensity,[52],≤ 0
same,SPOT peptide array binding signal intensity,[53],≤ 0
same,SPOT peptide array binding signal intensity,[54],7
same,SPOT peptide array binding signal intensity,[55],≤ 0
same,SPOT peptide array binding signal intensity,[56],≤ 0
same,SPOT peptide array binding signal intensity,[57],≤ 0
same,SPOT peptide array binding signal intensity,[58],1
same,SPOT peptide array binding signal intensity,[59],≤ 0
same,SPOT peptide array binding signal intensity,[60],0.5
same,SPOT peptide array binding signal intensity,[61],≤ 0
same,SPOT peptide array binding signal intensity,[62],13.5
same,SPOT peptide array binding signal intensity,[63],1.5
same,SPOT peptide array binding signal intensity,[64],2210
same,SPOT peptide array binding signal intensity,[65],1580
same,SPOT peptide array binding signal intensity,[66],≤ 0
same,SPOT peptide array binding signal intensity,[67],1.75
same,SPOT peptide array binding signal intensity,[68],1.33
same,SPOT peptide array binding signal intensity,[69],2
same,SPOT peptide array binding signal intensity,[70],1.5
same,SPOT peptide array binding signal intensity,[71],≤ 0
same,SPOT peptide array binding signal intensity,[72],≤ 0
same,SPOT peptide array binding signal intensity,[73],≤ 0
same,SPOT peptide array binding signal intensity,[74],≤ 0
same,SPOT peptide array binding signal intensity,[1],0.5
same,SPOT peptide array binding signal intensity,[2],0.5
same,SPOT peptide array binding signal intensity,[3],≤ 0
same,SPOT peptide array binding signal intensity,[4],7.75
same,SPOT peptide array binding signal intensity,[5],≤ 0
same,SPOT peptide array binding signal intensity,[6],≤ 0
same,SPOT peptide array binding signal intensity,[7],≤ 0
same,SPOT peptide array binding signal intensity,[8],≤ 0
same,SPOT peptide array binding signal intensity,[9],1240
same,SPOT peptide array binding signal intensity,[10],≤ 0
same,SPOT peptide array binding signal intensity,[11],2
same,SPOT peptide array binding signal intensity,[12],1.67
same,SPOT peptide array binding signal intensity,[13],≤ 0
same,SPOT peptide array binding signal intensity,[14],≤ 0
